What follows are compounds tested on primary human airway basal cells (HBEC, luciferase-transduced) (assay: proliferation (luciferase bioluminescence) Z score relative to plate mean; higher = more proliferation / more cells, active = 1.96 or more). Settings: donor: 1; 0.5 µM; library: ENZO Libraries; 4 days.
Procedure: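 Primary human bronchial epithelial (airway basal) cells from two donors, lentivirally transduced with pHIV-Luc-ZsGreen, were seeded at 2000 cells/well in 384-well plates in FAD medium with ENZO or Prestwick library compounds and cultured for 4 days. Luciferin was then added and bioluminescence was read as a measure of cell number. Relative light units were converted to Z scores against the plate, and the mean of triplicate wells is reported.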

Row | Compound | proliferation
1 | C/C(O)=C(\C#N)C(=O)Nc1cc(Br)ccc1Br | 0.22 (inactive)
2 | N#CC(C#N)=Cc1ccc([N+](=O)[O-])c(O)c1 | -0.571 (inactive)
3 | CC(=O)Oc1ccc(/C=C/c2cc(OC(C)=O)cc(OC(C)=O)c2)cc1 [Triacetylresveratrol] | 1.28 (inactive)
4 | N#C/C(=C\c1ccc(O)c(O)c1)C(N)=S | -0.0372 (inactive)
5 | COC[C@H]1OC(=O)c2coc3c2[C@@]1(C)C1=C(C3=O)[C@@H]2CCC(=O)[C@@]2(C)C[C@H]1OC(C)=O [Wortmannin] | -1.04 (inactive)
6 | CCC(=O)CCCCC[C@@H]1NC(=O)[C@H]2CCCCN2C(=O)[C@H]([C@@H](C)CC)NC(=O)[C@H](Cc2cn(OC)c3ccccc23)NC1=O [Apicidin] | -0.149 (inactive)
7 | N[C@@H]1C[C@H]1c1ccccc1.N[C@H]1C[C@@H]1c1ccccc1 [Tranylcypromine hemisulfate] | -0.212 (inactive)
8 | N#CC(C#N)=Cc1cc(O)c(O)c(O)c1 | -0.0382 (inactive)
9 | N#CC(C#N)=Cc1ccc(O)c(O)c1 | 0.456 (inactive)
10 | NCCc1ccc(S(=O)(=O)F)cc1 | -0.284 (inactive)
11 | CC(=O)c1c(O)c(C)c(O)c(Cc2c(O)c3c(c(C(=O)/C=C/c4ccccc4)c2O)OC(C)(C)C=C3)c1O [Rottlerin] | 0.583 (inactive)
12 | N#CC(C#N)=Cc1cc(O)c(O)c([N+](=O)[O-])c1 | -0.414 (inactive)
13 | Cc1cc(O)c2c(=O)c3c(O)cc(O)c4c5c(O)cc(O)c6c(=O)c7c(O)cc(C)c8c1c2c(c34)c(c78)c65 [Hypericin] | 0.248 (inactive)

Same assay, conditions: donor: 1; 5 µM; library: ENZO Libraries; 4 days

Row | Compound | proliferation
14 | C/C(O)=C(\C#N)C(=O)Nc1cc(Br)ccc1Br | 0.228 (inactive)
15 | N#CC(C#N)=Cc1ccc([N+](=O)[O-])c(O)c1 | -0.0791 (inactive)
16 | CC(=O)Oc1ccc(/C=C/c2cc(OC(C)=O)cc(OC(C)=O)c2)cc1 [Triacetylresveratrol] | 4.6 (active)
17 | N#C/C(=C\c1ccc(O)c(O)c1)C(N)=S | -0.285 (inactive)
18 | COC[C@H]1OC(=O)c2coc3c2[C@@]1(C)C1=C(C3=O)[C@@H]2CCC(=O)[C@@]2(C)C[C@H]1OC(C)=O [Wortmannin] | -0.831 (inactive)
19 | CCC(=O)CCCCC[C@@H]1NC(=O)[C@H]2CCCCN2C(=O)[C@H]([C@@H](C)CC)NC(=O)[C@H](Cc2cn(OC)c3ccccc23)NC1=O [Apicidin] | -0.303 (inactive)
20 | N[C@@H]1C[C@H]1c1ccccc1.N[C@H]1C[C@@H]1c1ccccc1 [Tranylcypromine hemisulfate] | -0.48 (inactive)
21 | N#CC(C#N)=Cc1cc(O)c(O)c(O)c1 | -0.000622 (inactive)
22 | N#CC(C#N)=Cc1ccc(O)c(O)c1 | 0.134 (inactive)
23 | NCCc1ccc(S(=O)(=O)F)cc1 | -0.0822 (inactive)
24 | CC(=O)c1c(O)c(C)c(O)c(Cc2c(O)c3c(c(C(=O)/C=C/c4ccccc4)c2O)OC(C)(C)C=C3)c1O [Rottlerin] | -0.384 (inactive)
25 | N#CC(C#N)=Cc1cc(O)c(O)c([N+](=O)[O-])c1 | -0.101 (inactive)
26 | Cc1cc(O)c2c(=O)c3c(O)cc(O)c4c5c(O)cc(O)c6c(=O)c7c(O)cc(C)c8c1c2c(c34)c(c78)c65 [Hypericin] | -0.261 (inactive)
